This note sets out measurements from PubChem BioAssay (NCATS).

Inconclusive results are not listed. Active and inactive are the calls of the source. The call rests on the fitted dose curve; in most records, active means well fitted curve in the direction sought with a large enough effect; inconclusive means small, poorly fitted or top-dose-only effect, or another doubt; inactive means no such curve, though single readings can be large; an effect the other way counts as inactive or inconclusive.

Experiment [1] has as its target Glutathione peroxidase 1 (Homo sapiens) (UniProt P07203). The experiment is described as follows: Primary qHTS Assay for Inhibitors of Recombinant Selenoprotein Glutathione Peroxidase 1 (GPX1) (AID 1845191). Further: nearly all actives have a fitted effect of over 65% in size. Further: potency means the concentration at half of the fitted maximal effect. The following applies: recombinant GPX1, GR-coupled NADPH fluorescence, 15 min; series mostly up to 48.8 µM. An outline of the steps:
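GPX1 10 nM, GR 100 nM, GSH 1 mM, NADPH 0.5 mM, CHP 0.5 mM (final). 30-min cpd preincubation, RT. Ex340/Em450 read t=0, t=15 min.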

Experiment [2] concerns the target Phospholipid hydroperoxide glutathione peroxidase GPX4 (Homo sapiens) (UniProt P36969). The experiment is described as follows: Primary qHTS Assay for Inhibitors of Recombinant Selenoprotein Glutathione Peroxidase 4 (GPX4) (AID 1845192). Further: nearly all actives have a fitted effect of over 65% in size. The settings on record: recombinant GPX4, GR-coupled NADPH fluorescence, 15 min; series mostly up to 50 µM. An outline of the steps: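 qHTS, GR-coupled: GPX4 200 nM + cpd 30 min RT → GSH 1 mM, NADPH 0.5 mM, GR 100 nM → CHP 0.5 mM start; fluor 340/450 at t0 and t15 min; no-enzyme wells as control.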
A general note: In qHTS, concentration-response curves come from the screen itself.

The target in experiment [3] is Luciferin 4-monooxygenase (Photinus pyralis) (UniProt P08659). Nature of the experiment: Primary firefly luciferase (FLuc) qHTS assay for identification of artifact compounds. (AID 1845220). Further: nearly all actives have a fitted effect of over 60% in size. Further: potency means the concentration at half of the fitted maximal effect. The following applies: purified firefly luciferase, luminescence, 5 min; series mostly up to 54.1 µM. An outline of the steps:
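In this counter-screen for luciferase artifacts, test compounds met substrate (10 uM each luciferin and ATP) before 10 nM enzyme started the reaction. Light output was measured 5 min later.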

A short description of experiment [4]: Primary fluorescence-based thiol-reactive (MSTI) qHTS assay for identification of artifact compounds. (AID 1845221). Further: nearly all actives have a fitted effect of over 65% in size. Further: potency means the concentration at half of the fitted maximal effect. The following applies: MSTI thiol-reactivity probe, 1 h; series mostly up to 53.8 µM. An outline of the steps: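 Thiol-reactive compounds detected by quenching of 4 uM MSTI fluorescence (525/598 nm) after 1 h room-temperature dark incubation in PBS pH 7.4, 2% DMSO. qHTS titration; percent inhibition Hill-fitted against Acetyl-MSTI/MSTI controls.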

Experiment [5] concerns Nanoluciferase (engineered Oplophorus gracilirostris luciferase). The experiment is described as follows: Primary Nanoluciferase (NLuc) qHTS assay for identification of artifact compounds. (AID 1845222).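 Further: NLuc secreted into diluted conditioned medium of S16 cells.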 The settings on record: NLuc-conditioned medium, Nano-Glo luminescence, 5 min; series mostly up to 54.1 µM. An outline of the steps:
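Using secreted nanoluciferase in S16 culture medium (0.22 um filtered, 1:55 dilution), compounds were preincubated 15 min at RT. Signal was generated with Nano-Glo reagent (1:100) over 5 min.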

The nature of experiment [6]: Primary redox qHTS assay for identification of artifact compounds. (AID 1845223). The settings on record: Amplex Red/HRP redox cycling with DTT, fluorescence; series mostly up to 53.8 µM. An outline of the steps: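 Redox-cycling detection via DTT (250 uM final) oxidation coupled to Amplex Red (25 uM)/HRP (250 mU/mL) in HBSS. 15 min preincubation plus 30 min after DTT, room temperature. Ex/Em 525/598 nm; 4-parameter Hill fit against DMSO and 10 uM DA3003.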

Experiment [7] in a line: Quantitative High-Throughput drug screen in 47 multiple myeloma cell lines against the NCATS MIPE library collection: FR4_PLB cell viability assay (AID 1918924; further: nearly all actives have a fitted effect of over 35% in size; further: potency means the concentration at half of the fitted maximal effect). The following applies: FR4_PLB myeloma cells viability, CellTiter-Glo ATP, 48 h; series mostly up to 45.8 µM. An outline of the steps: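 qHTS of the MIPE 4.0 collection: 500 myeloma cells/well, 48 h drug exposure at 37C in 5% CO2, then CellTiter-Glo for 5 min at room temperature before luminescence reading.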
In general terms: Cellular ATP, detected with luciferase, serves as a proxy for viable cell number.

Experiment [8] is described as follows: Quantitative High-Throughput drug screen in 47 multiple myeloma cell lines against the NCATS MIPE library collection: Delta47_JCRB cell viability assay (AID 1918925; further: potency means the concentration at half of the fitted maximal effect; nearly all actives have a fitted effect of over 45% in size). The settings on record: Delta47 myeloma viability, CellTiter-Glo ATP, 48 h; series mostly up to 45.8 µM. In outline: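 CellTiter-Glo luminescence (ATP) after 48 h compound exposure, 37C/5% CO2; 500 cells/well; MIPE 4.0 approved/investigational drugs pinned in; DMSO = 100%, media only = 0% viability.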

Sequence of Glutathione peroxidase 1 (Homo sapiens) (P07203 whole entry, looked up): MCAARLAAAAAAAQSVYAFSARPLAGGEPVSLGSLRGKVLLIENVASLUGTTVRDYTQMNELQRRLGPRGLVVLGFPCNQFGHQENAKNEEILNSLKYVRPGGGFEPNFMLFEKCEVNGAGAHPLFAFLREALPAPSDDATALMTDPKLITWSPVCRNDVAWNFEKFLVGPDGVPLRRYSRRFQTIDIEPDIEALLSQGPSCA
Sequence of Phospholipid hydroperoxide glutathione peroxidase GPX4 (Homo sapiens) (P36969 whole entry, looked up): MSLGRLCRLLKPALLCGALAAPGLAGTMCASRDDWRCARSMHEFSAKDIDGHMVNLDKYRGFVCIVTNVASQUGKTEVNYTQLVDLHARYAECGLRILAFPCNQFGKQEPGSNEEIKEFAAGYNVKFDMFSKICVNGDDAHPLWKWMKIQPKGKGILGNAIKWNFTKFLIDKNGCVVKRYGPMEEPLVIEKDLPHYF

`COc1ncc(-c2ccc3nccc(-c4ccnnc4)c3c2)cc1NS(=O)(=O)c1ccc(F)cc1F`: the Potency result in experiment [1], in experiment [2], in experiment [3], in experiment [4] and in experiment [5] was “inactive” each time. For the same molecule, in experiment [6], the molecule was classed as inactive. Moreover, the Potency in experiment [7] was 0.0132 µM (active).
Take `CC(C)(C)C(=O)Oc1ccc2c(c1)nc(NC(=O)c1cccc([N+](=O)[O-])c1)n2CCCO`: the Potency result in experiment [1] and in experiment [2] was “inactive” in each case.
As for `CS(=O)(=O)N(Cc1ccco1)CC(O)Cn1c2ccccc2c2ccccc21` (stereo unspecified), the Potency entry in experiment [1], in experiment [2], in experiment [3], in experiment [4], in experiment [5] and in experiment [7] was “inactive” in each case. Moreover, in experiment [6], the outcome was inactive.
Regarding `CCOC(CN1C(=O)[C@](CC(=O)Nc2ccc(C)cc2)(NC(=O)Nc2ccc(C)cc2)c2ccccc21)OCC`, the Potency result in experiment [1] and in experiment [2] was “inactive” throughout.
Regarding `CC(C)(C)NC(=O)Nc1cccc(Nc2ncc(F)c(NC(C)(C)CO)n2)c1`, the Potency result in experiment [1], in experiment [2], in experiment [3], in experiment [4], in experiment [5] and in experiment [7] was “inactive” throughout. Besides, the outcome in experiment [6] was inactive.
`CC(C)(C)c1cc(C(=O)O)c(NC(=O)Nc2ccc3[nH]ncc3c2)s1`: the Potency result in experiment [1], in experiment [2], in experiment [5] and in experiment [7] was “inactive” in each case. Also, the Potency was 16.9 µM (active) in experiment [3] and 1.06 µM (active) in experiment [4]. Moreover, the molecule was classed as inactive in experiment [6].
For `c1ccc2c(-c3cnn4cc(-c5ccc(N6CCNCC6)cc5)cnc34)ccnc2c1`, the Potency entry in experiment [1] and in experiment [2] was “inactive” throughout.
As for `COc1cc2ncnc(-n3nc(-c4ccccn4)nc3N)c2cc1OC`, the Potency entry in experiment [1], in experiment [2], in experiment [3], in experiment [4] and in experiment [5] was “inactive” in each case. Besides, in experiment [6], the molecule was classed as inactive. Also, the Potency in experiment [7] is 11.8 µM (active).
For `Cc1ccc(/C=N/NC(=O)c2ccccc2Oc2ccccc2)o1`, the Potency result in experiment [1] and in experiment [2] was “inactive” in each case.
On to `Cc1ccc(Nc2cc(-c3cccc(N4C(=O)c5ccccc5C4=O)c3)ncn2)cc1NS(C)(=O)=O`, for which the Potency entry in experiment [1], in experiment [2], in experiment [3], in experiment [4] and in experiment [5] was “inactive” each time. Besides, in experiment [6], the call was inactive.
`O=C(CCN1CCN(C(=O)OCc2cc(Cl)cc(Cl)c2)CC1)c1ccc2[nH]c(=O)oc2c1`: the Potency result in experiment [1], in experiment [2], in experiment [3], in experiment [4], in experiment [5] and in experiment [7] was “inactive” throughout. In addition, the call in experiment [6] was inactive.
For `O=C(O)C(O)Cc1ccc(O)c(O)c1` (stereo unspecified), the Potency entry in experiment [1] and in experiment [2] was “inactive” throughout.
As to `COc1ccc(-n2c(C)c([N+](=O)[O-])c3ccc(O)cc32)cc1`, the Potency entry in experiment [1] and in experiment [2] was “inactive” each time.
As for `COCCOc1nc(-c2ccc(Cl)c(Cl)c2)n(-c2ccc(NC(=O)CCl)cc2)n1`, the Potency result in experiment [1], in experiment [2], in experiment [3], in experiment [4] and in experiment [5] was “inactive” throughout. Also, in experiment [6], the outcome was inactive.
Turning to `O=C(NCc1ccccc1)c1csc(Nc2ccncn2)n1`, the Potency entry in experiment [1], in experiment [2], in experiment [3], in experiment [4] and in experiment [5] was “inactive” throughout. Besides, the molecule was classed as inactive in experiment [6]. The Potency in experiment [7] and in experiment [8] was 14.8 µM (active) throughout.
For `CN(C[C@@H]1COCCO1)S(=O)(=O)Nc1ccc2ccc3ncc(-c4cnn(C)c4)cc3c(=O)c2c1`, the Potency result in experiment [1], in experiment [2], in experiment [3], in experiment [4] and in experiment [5] was “inactive” throughout. In addition, in experiment [6], the molecule was classed as inactive. The Potency in experiment [7] was 13.2 µM (active).
Regarding `CC(C)OC(=O)C(C)(C)Oc1ccc(C(=O)c2ccc(Cl)cc2)cc1`, the Potency result in experiment [1] and in experiment [2] was “inactive” each time.
For `COc1ccc2c(Oc3ccc(NC(=O)c4c(C)n(CC(C)(C)O)n(-c5ccccc5)c4=O)nc3)ccnc2c1`, the Potency entry in experiment [1], in experiment [2], in experiment [3], in experiment [4] and in experiment [5] was “inactive” in each case. Besides, in experiment [7], the Potency is 20.9 µM (active).
For `O=c1cc(N2CCOCC2)oc2c(-c3cccc4c3sc3ccccc34)cccc12`, the Potency result in experiment [1] and in experiment [2] was “inactive” throughout. For the same molecule, in experiment [7], the Potency was 20.9 µM (active).
Take `CC(C)(C(=O)NCC(F)(F)C(F)(F)F)C(=O)N[C@@H]1C(=O)Nc2ccccc2-c2ccccc21`: the Potency entry in experiment [1], in experiment [2] and in experiment [7] was “inactive” each time.
On to `Nc1ncnc2ccccc12`, for which the Potency entry in experiment [1], in experiment [2] and in experiment [7] was “inactive” in each case.
As for `CC(C)(Cc1ccc2ccccc2c1)NC[C@@H](O)COc1cccc(Cl)c1C#N`, the Potency result in experiment [1], in experiment [2] and in experiment [7] was “inactive” throughout.
On to `O=c1cc(CN2CCOCC2)occ1OCCCCCSc1ccnc2cc(C(F)(F)F)ccc12`, for which the Potency entry in experiment [1], in experiment [2], in experiment [3], in experiment [4] and in experiment [5] was “inactive” throughout. The Potency in experiment [8] is 6.62 µM (active).
In the case of `CCOC(=O)C1=C(N)Oc2ccc(Br)cc2C1C(C#N)C(=O)OCC` (stereo unspecified), the Potency result in experiment [1], in experiment [2], in experiment [3] and in experiment [5] was “inactive” in each case. Moreover, the molecule was classed as inactive in experiment [6]. Further, in experiment [7], the Potency was 20.9 µM (active).
In the case of `O=c1c(-c2ccc(O)cc2)coc2cc(O)ccc12`, the Potency result in experiment [1], in experiment [2] and in experiment [7] was “inactive” each time.
For the molecule `COCCOC(=O)C1=C(C)NC2=C(C(=O)CC(c3ccccc3OC)C2)C1c1cccc(O)c1` (stereo unspecified), the Potency result in experiment [1], in experiment [2], in experiment [3], in experiment [4] and in experiment [5] was “inactive” each time. Besides, the result in experiment [6] was inactive. For the same molecule, the results for the Potency in experiment [7] and in experiment [8] were 14.8 µM (active) and 1.05 µM (active), respectively.
In the case of `CC(C)C(=O)Nc1ncc(-c2cc(C(F)F)nn2-c2c(Cl)cccc2Cl)s1`, the Potency result in experiment [1], in experiment [2], in experiment [3], in experiment [4] and in experiment [5] was “inactive” throughout. For the same molecule, the molecule was called inactive in experiment [6]. Also, the Potency in experiment [8] was 26.4 µM (active).
Turning to `CC(C)n1nc(-c2ccc3oc(N)nc3c2)c2c(N)ncnc21`, the Potency result in experiment [1], in experiment [2], in experiment [3], in experiment [4] and in experiment [5] was “inactive” in each case. For the same molecule, the molecule was called inactive in experiment [6]. The Potency in experiment [8] is 0.0059 µM (active).
For the molecule `C[C@]12CC[C@@H]3c4ccc(O)cc4C[C@@H](CCCCCCCCCS(=O)CCCC(F)(F)C(F)(F)F)[C@H]3[C@H]1CC[C@H]2O` (stereo partly specified), the Potency result in experiment [1], in experiment [2] and in experiment [7] was “inactive” throughout.
Regarding `CCn1c(C(=O)N(C2CC2)C2CC2)cc2c3c(ncn3C)c(Nc3cc(C)n(C)n3)nc21`, the Potency result in experiment [1], in experiment [2], in experiment [3] and in experiment [5] was “inactive” throughout. Also, in experiment [6], the molecule was called inactive.
On to `O=C1C(Cl)=C(NCCN2CCOCC2)C(=O)c2ncccc21`, for which the Potency in experiment [1] is 9.16 µM (active); in experiment [7] it was 6.62 µM (active). In addition, the Potency entry in experiment [2] is “inactive”.
As for `COc1cc(Nc2ncc(F)c(Nc3ccc4c(n3)NC(=O)C(C)(C)O4)n2)cc(OC)c1OC`, the Potency result in experiment [1], in experiment [2], in experiment [3] and in experiment [5] was “inactive” each time. The result in experiment [6] was inactive. Also, the Potency in experiment [7] was 20.9 µM (active).
Take `CC(C)[C@H](CO)Nc1nc(Nc2ccc(C(=O)O)c(Cl)c2)c2ncn(C(C)C)c2n1`: the Potency entry in experiment [1], in experiment [2], in experiment [3] and in experiment [5] was “inactive” throughout. In addition, the molecule was called inactive in experiment [6]. The Potency in experiment [8] is 1.48 µM (active).
